High-throughput results: PubChem BioAssay, National Center for Advancing Translational Sciences (NCATS)
Only some compounds are listed: those with a hit (about 4.7% of all), similar ones and a draw of the others.
D1 PAM = enhances dopamine response at the human D1 receptor; HEK293 TREx D1 cells, calcium flux, dopamine EC20 potentiation; potentiation, % at 10 µM; 360,000 tested, 0.036% active; AID 504651; in the data active = potentiation above about 30%; also: 0% is about no effect
D1 antagonist = human D1 dopamine receptor antagonism; AID 504652; 360,000 tested, 3.2% active; activity change, negative = inhibition, % at 10 µM; HEK293 TREx D1 cells, calcium flux, dopamine EC80; active compounds read low; in the data active = activity change below about -30%; also: % is scaled to controls: 0 for no effect and ±100 for the full control effect
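Using tetracycline-induced force-coupled D1 Hek293 cells and a calcium dye, signals were followed for 180 s after compound, then for 180 s after EC80 dopamine, to detect inhibitors.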
TRHR PAM = allosteric enhancers of human TRH receptor; enhancement, % at 2 µM; AID 493056; 360,000 tested, 0.66% active; P34981; TRHR cells, fluo-8 calcium fluorescence, EC20 TRH enhancement; in the data active = enhancement above about 30%; also: 0% is about no effect
Target sequence (P34981 whole entry, looked up): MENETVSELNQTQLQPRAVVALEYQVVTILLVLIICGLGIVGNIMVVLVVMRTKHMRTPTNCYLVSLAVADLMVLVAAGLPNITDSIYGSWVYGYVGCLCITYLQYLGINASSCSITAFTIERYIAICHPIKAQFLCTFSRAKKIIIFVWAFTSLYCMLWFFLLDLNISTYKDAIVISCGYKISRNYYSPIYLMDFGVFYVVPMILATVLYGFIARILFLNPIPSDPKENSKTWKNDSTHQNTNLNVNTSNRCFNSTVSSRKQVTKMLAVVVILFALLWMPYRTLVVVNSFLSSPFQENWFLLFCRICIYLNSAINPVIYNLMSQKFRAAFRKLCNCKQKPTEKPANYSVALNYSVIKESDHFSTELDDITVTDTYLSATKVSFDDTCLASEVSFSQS
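TRHR-expressing cells loaded with fluo-8 calcium dye were read kinetically (ex 480/em 530) during compound addition, then stimulated with an EC20 of TRH (10 nM final). Enhancement of the Gq-mediated intracellular calcium response was scored.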
TRHR ag = TRH receptor (human) agonism | P34981 | TRHR cells, calcium flux fluo-8, FDSS agonist mode | activation, % at 2 µM | 360,000 tested, 0.18% active; also: 0% is about no effect
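In this calcium-flux screen, cells bearing human TRHR are dye-loaded with fluo-8, baselined for 10 cycles, then exposed to library compounds; positive kinetic calcium responses during the agonist phase mark hits, with TRH as control.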
D1 agonist = agonists of human D1 dopamine receptor; HEK293 T-REx D1 cells, calcium flux, agonist mode; AID 504660; activation, % at 2 µM; 360,000 tested, 1% active; also: 0% is about no effect
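Inducible HEK293 T-REx D1 cells, force-coupled to calcium signalling, were plated at 4000 cells/well with tetracycline and held overnight at 30 C. After no-wash calcium dye loading, compound-evoked calcium rise over 180 s flagged agonists.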
An asterisk follows results filed as active; . = no result shown; ! = repeats disagree. Rule as the data show it, unless noted: active = activation above about 30%; inactive = the rest.

SMILES	D1 PAM	D1 antagonist	TRHR PAM	TRHR ag	D1 agonist
O=C(c1ccc(Br)cc1)N1CCCC1	-2	-2	-4	0	1
CCN(CC)S(=O)(=O)c1cccc(NC(=O)COC(=O)c2cccs2)c1	-8	-15	-3	0	12
COc1ccc(CN2C(=O)c3oc4ccc(F)cc4c(=O)c3C2c2ccc(O)cc2)cc1 (configuration not stated)	-3	-36*	12	0	1
COc1ccc(-c2cc(C(=O)NCCc3ccccc3)c3c(-c4ccccc4)[nH]nc3n2)cc1	-1	-40*	-1	0	3
COc1ccc(-c2cc3onc(-c4c(Cl)cccc4Cl)c3c(=O)n2C)cc1	-6	-33*	0	0	7
COC(=O)c1ccccc1NC(=O)CCc1c(C)nc2c(c(C)nn2-c2ccccc2)c1C	-1	-14	24	-2	2
Cc1cccc(CN2CCC(C(=O)Nc3cccc(-c4cccc(F)c4)c3)CC2)n1	-4	-14	0	0	11
C/C(=N\N=C(N)N)c1ccc(Cl)cc1Cl	-10	-36*	4	1	13
COc1ccc(-n2cc(C(=O)NCCc3ccc(C)cc3)c3ccccc3c2=O)cc1	-3	-39*	9	1	5
c1cnc2c(C3NCCc4c3[nH]c3ccccc43)cccc2c1 (configuration not stated)	1	-57*	15	1	41*
COc1ccccc1N(CC(=O)N/N=C(\C)c1cccc(Br)c1)S(C)(=O)=O	-6	-30*	-3	0	0
CCCCOc1ccc(C2c3c(-c4ccccc4O)n[nH]c3C(=O)N2Cc2ccncc2)cc1OC (configuration not stated)	4	-2	3	1	1
CCOC(=O)C1=C(C)N=c2s/c(=C\c3ccc(OCC(=O)O)cc3)c(=O)n2C1c1ccc(Cl)cc1 (configuration not stated)	-5	2	4	9	38*
COc1cccc(CNC(=O)C2CCC(CNS(=O)(=O)c3cccc4nsnc34)CC2)c1 (configuration not stated)	-7	-41*	2	0	5
O=C(CSc1nc2cc(S(=O)(=O)N3CCOCC3)ccc2o1)Nc1c(F)cccc1F	-3	-32*	12	0	6
CC(=O)c1ccc(NC(=O)c2cnc(N3CCCC3)nc2C)cc1	-1	-1	-2	0	1
O=[N+]([O-])c1cccc(NC(=S)Nc2nc(-c3ccc(Cl)cc3Cl)cs2)c1	-7	-31*	3	1	7
COc1cccc(N2C(=O)C(CC(=O)Nc3ccc(Cl)cc3)N(Cc3ccc4c(c3)OCO4)C2=O)c1 (configuration not stated)	-1	-12	-6	0	-1
COc1ccc(CNC(=O)C2CCN(C(=O)c3cccc(Cl)c3)CC2)cc1	-7	-35*	-10	-1	2
O=S(=O)(c1ccc(SCc2ccccc2F)nc1)N1CCCC1	.	-34*	-2	1	13
O=C1c2cccc3cccc(c23)C(=O)N1c1ccc(O)cc1	-3	-1	3	0	3
CC1(C)CC(=NO)CC(C)(C)N1	1	-32*	3	0	3
Cc1ccccc1NC(=O)Nc1nnc(Cc2ccc([N+](=O)[O-])cc2)s1	-3	21	40*	1	5
Cc1ccc(NC(=O)C2CCN(S(=O)(=O)c3c(C)noc3/C=C/c3ccco3)CC2)cc1C	3	-2	2	1	3
CCCS(=O)(=O)N1CC(=O)N(c2ccccc2F)C(C)(C(=O)NC2CCCCCC2)C1 (configuration not stated)	1	0	0	0	0
SMILES	D1 PAM	D1 antagonist	TRHR PAM	TRHR ag	D1 agonist
CCN(CC(=O)Nc1c(F)cccc1F)C(=O)CNC(=O)c1ccc2c(c1)OCO2	-4	-33*	8	0	4
CCC(=NCCc1c(C)[nH]c2ccc(OC(F)(F)F)cc12)C1=C(O)CC(c2ccccc2)CC1=O (configuration not stated)	-3	-12	1	0	5
CCN(CC)CCN(Cc1cc2cc3c(cc2[nH]c1=O)OCCO3)C(=S)NC	-8	-31*	-4	0	-2
CCOc1cc(/C=C2\N=C(SC(C)C(N)=O)N(c3ccc(OC(F)F)cc3)C2=O)ccc1O (configuration not stated)	-6	14	19	32*	47*
Cc1ccc(NC(=O)C2C3CCC(O3)C2C(=O)O)c(Br)c1 (configuration not stated)	0	9	5	0	2
COc1cc2c(c(OC)c1OC)-c1c(cc(OC)c(OC)c1OC)C[C@H](C)[C@H](C)C2	-1	17	-4	0	6
Cc1ccc(Nc2sc(C(=O)c3ccccc3)c(N)c2S(=O)(=O)c2ccccc2)c(C)c1	-1	0	-9	1	13
CCOc1cc(C)c(C(C)C)cc1S(=O)(=O)n1cnc(C)c1	-14	-31*	8	0	3
COc1cccc(N2CC(C(=O)Nc3ccc(C(=O)OC(C)C)cc3)CC2=O)c1 (configuration not stated)	-7	-30*	-1	-1	17
Cc1c(C#N)c(N)nc2c3c(sc12)NC(=O)CC3c1ccc(F)cc1 (configuration not stated)	-7	-31*	-6	0	1
CCCCc1ccc(NC=C2C(=O)OC3(CCCCC3)OC2=O)cc1	-3	.	6	2	2
C/C(N)=C(/C#N)C(=O)COC(=O)c1cccc2ccccc12	-10	-34*	1	1	3
Cc1cc(N2CCOCC2)nc2ccc(NC(=O)CCC(=O)N3CCN(c4ccc(F)cc4)CC3)cc12	3	-11	-1	1	-1
O=C(CCCc1nc2ccccc2s1)NCc1ccccc1F	6	-42*	-3	-1	2
Nc1c(C(=O)Nc2ccc3c(c2)OCCO3)nnn1Cc1ccccc1Cl	0	6	7	2	18
C#CCOCCOCCOCCNc1nc(N2CCN(C(=O)CCCCCCCCCCNC(=O)[C@@H](CCSC)n3cc(CCO)nn3)CC2)nc(N2CCN(C(=O)CCCCCCCCCCNC(=O)[C@H](CCC(=O)O)n3cc(CCCCCN)nn3)CC2)n1	-8	-9	-2	1	27
CCN(CC(=O)Nc1c(F)cccc1F)C(=O)c1ccc(COc2ccccc2)cc1	1	5	-4	-1	1
COc1cc(NC(=O)Cn2c(C)cc(C)c(C#N)c2=O)cc(OC)c1	0	7	-6	0	-1
COc1ccc(Cl)cc1NC(=O)[C@@]1(CC(=O)O)CC(/C=C/c2ccccc2)=NO1	4	-35*	-5	1	4
CC(C)c1ccc(S(=O)(=O)Nc2ccc3oc4c(c3c2)C(=O)CC(C)(C)C4)cc1	-1	-19	0	-1	5
O=S(=O)(c1ccc(Cl)cc1)N(Cc1ccccn1)Cc1ccccn1	-3	3	-5	-1	3
Cc1ccc(N2CCN(C(=O)c3cccn4c(=O)c5ccc(Cl)cc5nc34)CC2C)cc1 (configuration not stated)	0	18	6	0	5
CCCCNC(=S)Nc1ccc(C(F)(F)F)cc1	-6	-33*	-5	0	22
N#CCC(CNc1ncc(C(F)(F)F)cc1Cl)OC(=O)c1ccc(Cl)cc1Cl (configuration not stated)	-3	9	-2	0	31*
Cc1ccc(C)c(N2CCN(CCCNC(=O)C3COc4ccccc4C3)CC2)c1 (configuration not stated)	0	-26	-6	1	63*
